# Source: the supplement of paper PMC12645437, “Orthogonal IMiD-Degron Pairs Induce Selective Protein Degradation in Cells” (ACS Chemical Biology, 2025)
# The full ranking holds about 8,300 sequences; the median of “log2 fold change of degron read counts, EGFP-low vs EGFP+ sorted cells (limma voom), compound-induced degradation” is about -1.1, and the highest 2% start at about 3.2. The sample as a whole holds a higher share of the highest values than the screen did.
# Target: T1, CRBN, Q96SW2
# T1 chain: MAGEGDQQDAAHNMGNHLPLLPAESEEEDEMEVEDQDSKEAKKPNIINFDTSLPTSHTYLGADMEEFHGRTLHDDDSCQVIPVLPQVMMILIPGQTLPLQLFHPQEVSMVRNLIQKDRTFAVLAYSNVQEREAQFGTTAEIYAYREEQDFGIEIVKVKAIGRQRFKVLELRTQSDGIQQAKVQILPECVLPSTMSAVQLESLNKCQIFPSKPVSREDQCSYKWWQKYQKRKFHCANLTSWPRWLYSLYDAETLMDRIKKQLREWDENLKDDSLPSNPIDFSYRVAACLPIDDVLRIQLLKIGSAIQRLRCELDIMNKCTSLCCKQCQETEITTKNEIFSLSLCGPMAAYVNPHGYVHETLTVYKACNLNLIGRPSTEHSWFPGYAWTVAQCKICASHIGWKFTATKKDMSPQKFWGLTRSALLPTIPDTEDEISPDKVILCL
# Test: log2 fold change of degron read counts, EGFP-low vs EGFP+ sorted cells (limma voom), compound-induced degradation; higher = more compound-induced degradation of the degron-EGFP fusion; degrons are variants of IKZF1/3 zinc finger 2; compound dose not given here
# Conditions: Jurkat, 18 h
# [1] = compound: compound 19 (5-tert-butyl-thalidomide)
# [2] = compound: compound 22 (5-morpholino-thalidomide)
# [3] = compound: compound 33 (diphenyl IMiD analogue)
# 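Further: pooled lentiviral library of zinc finger degron-EGFP fusions in mCherry-positive Jurkat cells, FACS-sorted after compound exposure, with degron abundance counted by next-generation sequencing.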
sequence,measurement,setting,value
"FFCDQCGANFTQKGNLLRHIKL [46F_47F_49D_50Q_52G_53A_54N_55F_67L_, Q9UKT9]",log2 fold change of degron read counts,[1],-0.567
same,log2 fold change of degron read counts,[2],-0.255
same,log2 fold change of degron read counts,[3],-1.24
same,log2 fold change of degron read counts,compound: thalidomide,-2.4
"FSCDVCGAPFTQKGNLLRHIKL [46F_47S_49D_50V_52G_53A_54P_55F_67L_, Q9UKT9]",log2 fold change of degron read counts,[1],0.883
same,log2 fold change of degron read counts,[2],-0.0159
same,log2 fold change of degron read counts,[3],-0.896
same,log2 fold change of degron read counts,compound: thalidomide,-0.557
"LQCNQCGFHCTQKGNLLRHIKL [46L_47Q_49N_50Q_52G_53F_54H_55C_67L_, Q9UKT9]",log2 fold change of degron read counts,[1],-2.12
same,log2 fold change of degron read counts,[2],-2.37
same,log2 fold change of degron read counts,[3],-2.09
same,log2 fold change of degron read counts,compound: thalidomide,-1.42
"FFCNQCGHGFTQKGNLLRHIKL [46F_47F_49N_50Q_52G_53H_54G_55F_67L_, Q9UKT9]",log2 fold change of degron read counts,[1],-2.03
same,log2 fold change of degron read counts,[2],-2.15
same,log2 fold change of degron read counts,[3],-2.79
same,log2 fold change of degron read counts,compound: thalidomide,-2.52
"LECPICGFMCTQKGNLLRHIKL [46L_47E_49P_50I_52G_53F_54M_55C_67L_, Q9UKT9]",log2 fold change of degron read counts,[1],-0.459
same,log2 fold change of degron read counts,[2],-0.68
same,log2 fold change of degron read counts,[3],1.22
same,log2 fold change of degron read counts,compound: thalidomide,2.37
"LSCPICGFMCTQKGNLLRHIKL [46L_47S_49P_50I_52G_53F_54M_55C_67L_, Q9UKT9]",log2 fold change of degron read counts,[1],1.79
same,log2 fold change of degron read counts,[2],1.66
same,log2 fold change of degron read counts,[3],1.67
same,log2 fold change of degron read counts,compound: thalidomide,1.42
"LWCPICGFMCTQKGNLLRHIKL [46L_47W_49P_50I_52G_53F_54M_55C_67L_, Q9UKT9]",log2 fold change of degron read counts,[1],2.86
same,log2 fold change of degron read counts,[2],3.37
same,log2 fold change of degron read counts,[3],2.86
same,log2 fold change of degron read counts,compound: thalidomide,1.56
"LKCPICGFMCTQKGNLLRHIKL [46L_47K_49P_50I_52G_53F_54M_55C_67L_, Q9UKT9]",log2 fold change of degron read counts,[1],-1.07
same,log2 fold change of degron read counts,[2],-2.03
same,log2 fold change of degron read counts,[3],-1.81
same,log2 fold change of degron read counts,compound: thalidomide,-0.667
"LYCPICGFMCTQKGNLLRHIKL [46L_47Y_49P_50I_52G_53F_54M_55C_67L_, Q9UKT9]",log2 fold change of degron read counts,[1],3.14
same,log2 fold change of degron read counts,[2],2.92
same,log2 fold change of degron read counts,[3],2.43
same,log2 fold change of degron read counts,compound: thalidomide,1.14
"LGCPICGFMCTQKGNLLRHIKL [46L_47G_49P_50I_52G_53F_54M_55C_67L_, Q9UKT9]",log2 fold change of degron read counts,[1],3.42
same,log2 fold change of degron read counts,[2],1.83
same,log2 fold change of degron read counts,[3],1.01
same,log2 fold change of degron read counts,compound: thalidomide,0.537
"LQCPICGFMCTQKGNLLRHIKL [46L_47Q_49P_50I_52G_53F_54M_55C_67L_, Q9UKT9]",log2 fold change of degron read counts,[1],0.655
same,log2 fold change of degron read counts,[2],2.15
same,log2 fold change of degron read counts,[3],2.04
same,log2 fold change of degron read counts,compound: thalidomide,3.55
"LVCPICGFMCTQKGNLLRHIKL [46L_47V_49P_50I_52G_53F_54M_55C_67L_, Q9UKT9]",log2 fold change of degron read counts,[1],0.688
same,log2 fold change of degron read counts,[2],2.15
same,log2 fold change of degron read counts,[3],2.09
same,log2 fold change of degron read counts,compound: thalidomide,2.63
"LTCPICGFMCTQKGNLLRHIKL [46L_47T_49P_50I_52G_53F_54M_55C_67L_, Q9UKT9]",log2 fold change of degron read counts,[1],0.987
same,log2 fold change of degron read counts,[2],1.84
same,log2 fold change of degron read counts,[3],2.27
same,log2 fold change of degron read counts,compound: thalidomide,2.3
"FVCPQCGAFFTQKGNLLRHIKL [46F_47V_49P_50Q_52G_53A_54F_55F_67L_, Q9UKT9]",log2 fold change of degron read counts,[1],-1.99
same,log2 fold change of degron read counts,[2],-1.44
same,log2 fold change of degron read counts,[3],-0.515
same,log2 fold change of degron read counts,compound: thalidomide,-0.988
"FCCPICGHFFTQKGNLLRHIKL [46F_47C_49P_50I_52G_53H_54F_55F_67L_, Q9UKT9]",log2 fold change of degron read counts,[1],-1.42
same,log2 fold change of degron read counts,[2],-2.1
same,log2 fold change of degron read counts,[3],-1.42
same,log2 fold change of degron read counts,compound: thalidomide,-1.48
"FACEICGHNFTQKGNLLRHIKL [46F_47A_49E_50I_52G_53H_54N_55F_67L_, Q9UKT9]",log2 fold change of degron read counts,[1],-2.91
same,log2 fold change of degron read counts,[2],-3.62
same,log2 fold change of degron read counts,[3],-3.22
same,log2 fold change of degron read counts,compound: thalidomide,-3.1
"FECSVCGHHFTQKGNLLRHIKL [46F_47E_49S_50V_52G_53H_54H_55F_67L_, Q9UKT9]",log2 fold change of degron read counts,[1],-3.39
same,log2 fold change of degron read counts,[2],-3.71
same,log2 fold change of degron read counts,[3],-3.71
same,log2 fold change of degron read counts,compound: thalidomide,-3.11
"FRCPICGHVFTQKGNLLRHIKL [46F_47R_49P_50I_52G_53H_54V_55F_67L_, Q9UKT9]",log2 fold change of degron read counts,[1],-2.24
same,log2 fold change of degron read counts,[2],-2.31
same,log2 fold change of degron read counts,[3],-0.964
same,log2 fold change of degron read counts,compound: thalidomide,-1.86
"LACEICGFFCTQKGNLLRHIKL [46L_47A_49E_50I_52G_53F_54F_55C_67L_, Q9UKT9]",log2 fold change of degron read counts,[1],1.23
same,log2 fold change of degron read counts,[2],0.591
same,log2 fold change of degron read counts,[3],0.235
same,log2 fold change of degron read counts,compound: thalidomide,0.329
"FKCEICGHCFTQKGNLLRHIKL [46F_47K_49E_50I_52G_53H_54C_55F_67L_, Q9UKT9]",log2 fold change of degron read counts,[1],-2.38
same,log2 fold change of degron read counts,[2],-3.82
same,log2 fold change of degron read counts,[3],-3.48
same,log2 fold change of degron read counts,compound: thalidomide,-2.98
"FQCEICGHGFTQKGNLLRHIKL [46F_47Q_49E_50I_52G_53H_54G_55F_67L_, Q9UKT9]",log2 fold change of degron read counts,[1],-3.85
same,log2 fold change of degron read counts,[2],-4.27
same,log2 fold change of degron read counts,[3],-2.95
same,log2 fold change of degron read counts,compound: thalidomide,-2.21
"LFCNQCGFYCTQKGNLLRHIKL [46L_47F_49N_50Q_52G_53F_54Y_55C_67L_, Q9UKT9]",log2 fold change of degron read counts,[1],-0.734
same,log2 fold change of degron read counts,[2],-0.67
same,log2 fold change of degron read counts,[3],-0.837
same,log2 fold change of degron read counts,compound: thalidomide,-0.422
"FNCPICGARFTQKGNLLRHIKL [46F_47N_49P_50I_52G_53A_54R_55F_67L_, Q9UKT9]",log2 fold change of degron read counts,[1],2.1
same,log2 fold change of degron read counts,[2],1.39
same,log2 fold change of degron read counts,[3],-0.35
same,log2 fold change of degron read counts,compound: thalidomide,0.971
"FGCPICGARFTQKGNLLRHIKL [46F_47G_49P_50I_52G_53A_54R_55F_67L_, Q9UKT9]",log2 fold change of degron read counts,[1],3.39
same,log2 fold change of degron read counts,[2],2.28
same,log2 fold change of degron read counts,[3],0.0226
same,log2 fold change of degron read counts,compound: thalidomide,1.05
"FQCPICGALFTQKGNLLRHIKL [46F_47Q_49P_50I_52G_53A_54L_55F_67L_, Q9UKT9]",log2 fold change of degron read counts,[1],-1.04
same,log2 fold change of degron read counts,[2],1.75
same,log2 fold change of degron read counts,[3],1.86
same,log2 fold change of degron read counts,compound: thalidomide,3.37
"FLCPICGARFTQKGNLLRHIKL [46F_47L_49P_50I_52G_53A_54R_55F_67L_, Q9UKT9]",log2 fold change of degron read counts,[1],0.407
same,log2 fold change of degron read counts,[2],-0.333
same,log2 fold change of degron read counts,[3],0.469
same,log2 fold change of degron read counts,compound: thalidomide,1.92
"FWCPICGARFTQKGNLLRHIKL [46F_47W_49P_50I_52G_53A_54R_55F_67L_, Q9UKT9]",log2 fold change of degron read counts,[1],2.78
same,log2 fold change of degron read counts,[2],3.66
same,log2 fold change of degron read counts,[3],1.23
same,log2 fold change of degron read counts,compound: thalidomide,1.15
"FSCPICGALFTQKGNLLRHIKL [46F_47S_49P_50I_52G_53A_54L_55F_67L_, Q9UKT9]",log2 fold change of degron read counts,[1],0.486
same,log2 fold change of degron read counts,[2],-0.0754
same,log2 fold change of degron read counts,[3],2.59
same,log2 fold change of degron read counts,compound: thalidomide,0.134
"FVCPICGARFTQKGNLLRHIKL [46F_47V_49P_50I_52G_53A_54R_55F_67L_, Q9UKT9]",log2 fold change of degron read counts,[1],0.924
same,log2 fold change of degron read counts,[2],2.47
same,log2 fold change of degron read counts,[3],0.874
same,log2 fold change of degron read counts,compound: thalidomide,2.71
"FSCPICGARFTQKGNLLRHIKL [46F_47S_49P_50I_52G_53A_54R_55F_67L_, Q9UKT9]",log2 fold change of degron read counts,[1],2.63
same,log2 fold change of degron read counts,[2],2.4
same,log2 fold change of degron read counts,[3],0.555
same,log2 fold change of degron read counts,compound: thalidomide,1.65
"FVCPICGALFTQKGNLLRHIKL [46F_47V_49P_50I_52G_53A_54L_55F_67L_, Q9UKT9]",log2 fold change of degron read counts,[1],-0.961
same,log2 fold change of degron read counts,[2],0.498
same,log2 fold change of degron read counts,[3],1.25
same,log2 fold change of degron read counts,compound: thalidomide,1.5
"FECPICGARFTQKGNLLRHIKL [46F_47E_49P_50I_52G_53A_54R_55F_67L_, Q9UKT9]",log2 fold change of degron read counts,[1],0.918
same,log2 fold change of degron read counts,[2],-0.107
same,log2 fold change of degron read counts,[3],1.75
same,log2 fold change of degron read counts,compound: thalidomide,3.37
"FRCPICGARFTQKGNLLRHIKL [46F_47R_49P_50I_52G_53A_54R_55F_67L_, Q9UKT9]",log2 fold change of degron read counts,[1],-0.853
same,log2 fold change of degron read counts,[2],-0.665
same,log2 fold change of degron read counts,[3],-0.334
same,log2 fold change of degron read counts,compound: thalidomide,0.377
"FYCPICGARFTQKGNLLRHIKL [46F_47Y_49P_50I_52G_53A_54R_55F_67L_, Q9UKT9]",log2 fold change of degron read counts,[1],2.38
same,log2 fold change of degron read counts,[2],2.5
same,log2 fold change of degron read counts,[3],0.405
same,log2 fold change of degron read counts,compound: thalidomide,-0.0683
